Screens (PubChem BioAssay)
NTR1 ag: agonists of human NTR1, primary screen, imaging, U2OS cells, beta-arrestin-GFP, high content; Neurotensin receptor type 1 (Homo sapiens), P30989; NTR1-U2OS beta-arrestin-GFP spot imaging, agonist mode; activation, % at 20 µM; 0.17% of 330,000 active; AID 493036, 2011;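 active = activation at or above 40% of the spot to cytoplasm intensity ratio, with at least 20 cells analyzed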
Target sequence (P30989 whole entry, looked up): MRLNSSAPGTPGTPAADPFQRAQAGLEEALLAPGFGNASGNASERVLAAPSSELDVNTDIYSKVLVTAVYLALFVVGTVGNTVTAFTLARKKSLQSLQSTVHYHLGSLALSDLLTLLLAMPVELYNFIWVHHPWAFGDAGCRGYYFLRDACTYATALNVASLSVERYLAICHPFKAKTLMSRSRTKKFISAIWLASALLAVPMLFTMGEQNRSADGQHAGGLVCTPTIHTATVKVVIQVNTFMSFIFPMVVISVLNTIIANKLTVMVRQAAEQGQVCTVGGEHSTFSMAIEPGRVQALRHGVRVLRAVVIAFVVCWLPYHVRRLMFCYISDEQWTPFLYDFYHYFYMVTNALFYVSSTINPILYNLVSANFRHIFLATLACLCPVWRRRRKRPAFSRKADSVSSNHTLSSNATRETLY
A3G deaminase: APOBEC3G DNA deaminase inhibitors, primary screen, biochemical, fluorescence, single-stranded DNA substrate, uHTS. inhibition, % at 20 µM. recombinant A3G, ssDNA deamination FAM/TAMRA fluorescence. 0.28% of 330,000 active. DNA dC->dU-editing enzyme APOBEC-3G (Homo sapiens), Q9HC16;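 active = inhibition of at least 40% at 20 µM, with no more than 30% in the related APOBEC3A deaminase screen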
APOBEC3A inh: APOBEC3A ssDNA deaminase inhibitors, primary screen, selectivity assay for APOBEC3G inhibitor project, biochemical, FAM/TAMRA oligo cleavage fluorescence | inhibition, % at 20 µM | recombinant A3A, FAM/TAMRA ssDNA deamination fluorescence | DNA dC->dU-editing enzyme APOBEC-3A (Homo sapiens), P31941 | 0.41% of 330,000 active;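 active = at least 40% inhibition at 20 µM here, with at most 30% in a related deaminase screen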
AHR act: AHR activators, primary screen, cell-based, luminescence, luciferase reporter, human | Aryl hydrocarbon receptor (Homo sapiens), P35869 | AHR-responsive luciferase reporter cells | activation, % at 5 µM | 2.5% of 320,000 active | AID 2796, 2010; in the data active = activation above about 47%
A number is an active result; n = inactive; x = not tested or not shown. Sampled rows, rich in hits. Any-hit rate of the full collection: about 3.2%.

SMILES	NTR1 ag	A3G deaminase	APOBEC3A inh	AHR act
CCC(=O)Nc1cccc(C2=NOC3(C2)C[C@@H](C(N)=O)N(C(=O)COc2ccc(Cl)cc2)C3)c1 (stereo partly drawn)	n	n	n	n
CCCCCC(=O)Nc1nc(C)c(-c2csc(Nc3cc(Cl)ccc3OC)n2)s1	n	n	n	50
Cc1ccc([N+](=O)[O-])cc1Nc1nc(N2CCCC2)nc(N2CCCC2)n1	n	n	n	n
CC(C)CSc1nnc2c(n1)[nH]c1ccccc12	n	n	n	n
Cc1nc2ccccc2c(=O)n1NC(=O)c1cccc([N+](=O)[O-])c1	n	n	n	n
Cc1c(NS(=O)(=O)c2cc(C(=O)NCc3cccnc3)cc(Cl)c2Cl)c(=O)n(-c2ccccc2)n1C	n	n	n	60
Cn1c(SCC(=O)NC(=O)Cc2ccccc2)nnc1-c1ccc(F)cc1	n	n	n	n
COc1ccc(OCc2cc(C(=O)N3CCC(OC)CC3)no2)c2ccccc12	n	n	n	51.0
COc1cc(NC(=O)c2ccco2)c(C(=O)OCC(=O)c2c[nH]c3ccccc23)cc1OC	n	n	n	54.8
CN1/C(=C/c2cccc[n+]2CCO)Sc2ccccc21	n	n	n	n
CCC(C)C(=O)Nc1nc(C)c(-c2csc(Nc3ccc(Cl)cc3)n2)s1 (stereo not drawn)	n	n	n	51
CCCC(=O)Nc1nc(C)c(-c2csc(Nc3ccc(Cl)cc3)n2)s1	n	n	n	65
O=C(Nc1nccc(-c2cccs2)n1)c1cccs1	n	n	n	48
N#C/C(=C\c1c(N2CCC(C(N)=O)CC2)nc2ccccn2c1=O)S(=O)(=O)c1ccc(Cl)cc1	n	n	n	n
COc1cc(NC(=O)c2ccc(Cl)cc2)c(OC)cc1NC(=O)CN1CCOCC1	n	n	n	47.8
COc1cc2c(cc1NC(=O)CSc1ccccc1)oc1ccccc12	n	n	n	n
C[C@@H](NC(=O)C(=O)c1c[nH]c2ccccc12)c1ccccc1	n	n	n	n
Cn1c(-c2ccsc2)c(-c2cccs2)c2cc(-c3ccc4cc[nH]c4c3)ccc21	n	n	n	66
COc1cccc2sc(Nc3nc4ccc(NC(C)=O)cc4s3)nc12	x	x	x	n
O=[N+]([O-])c1ccccc1CSc1nc2ccccc2o1	n	n	n	48
CC(C)(C)OC(=O)C[C@H]1C/C=C\C[C@@H](CC(=O)NCCO)C(=O)NC[C@@H](c2ccccc2)OC1=O	n	n	n	n
CCCOc1ccccc1NC(=O)CC1Nc2ccccc2NC1=O (stereo not drawn)	n	n	n	49
CCOC(=O)C1=C(C)NC(C)=C(C(=O)OC)C1c1cccc([N+](=O)[O-])c1 (stereo not drawn)	n	n	n	n
CCCn1c(N2CCC(Cc3ccccc3)CC2)nc2c1c(=O)[nH]c(=O)n2C	n	n	n	n
COc1ccc(S(=O)(=O)N2CCN(c3ccccc3OC)CC2)cc1C(=O)N1CCCCC1	n	n	n	n
SMILES	NTR1 ag	A3G deaminase	APOBEC3A inh	AHR act
CCOc1cc(/C=C/c2ccc3cccc([N+](=O)[O-])c3n2)cc(Cl)c1O	n	n	n	n
Cc1ccc(C2=N/C(=C/N3CCOCC3)C(=O)O2)cc1	n	n	n	57.2
O=C(Nc1nccs1)C(=O)c1c[nH]c2ccccc12	n	n	n	59
Cc1cc(C)cc(NC(=O)Nc2ccc3ccccc3n2)c1	n	n	n	56
O=C(Cc1nc(=O)c2ccccc2s1)Nc1ccccc1	n	n	n	50
CCOc1ccccc1-c1nc(-c2cccc(Br)c2)no1	n	n	n	64
CCCCN(C1CCS(=O)(=O)C1)S(=O)(=O)c1cc(C)ccc1C (stereo not drawn)	n	n	n	n
Cc1nnc(SCC(=O)Nc2cc(C(C)(C)C)nn2-c2ccccc2)s1	n	n	n	n
COc1cc(/C=N/Nc2ccc(C(F)(F)F)cn2)ccc1O	n	n	n	n
Cc1cc(-c2ccccc2)nc(N/N=C/c2ccc(O)cc2O)n1	n	n	n	n
Cc1cc(-c2ccc(Cl)cc2)n2nc(C)cc2n1	n	n	n	n
O=C(OCC(=O)c1c[nH]c2ccccc12)c1ccco1	n	n	n	n
Cc1c(N=C/C=C2\N(C)c3ccccc3C2(C)C)c(=O)n(-c2ccccc2)n1C	n	n	n	n
CCCCCCC(=O)N(O)C1CC(=O)N(c2ccc(Cl)cc2)C1=O (stereo not drawn)	n	40.5	n	n
O=[N+]([O-])c1ccc(-n2cnc3ccccc32)c([N+](=O)[O-])c1	n	n	n	n
COc1cc(/C=N/NC(=S)Nc2cccnc2)cc(OC)c1OC	n	n	n	62
CCC(=O)Nc1nc(C)c(-c2csc(Nc3ccc(C(=O)O)cc3)n2)s1	n	n	n	x
COc1ccccc1Nc1ncccc1[N+](=O)[O-]	n	n	n	53.0
C/C(CCc1oc2ccc(Cl)cc2c1-c1ccc(C)o1)=N\O	n	n	n	n
O=C(CN1CCCCCCC1)Nc1cccc(Cl)c1Cl	n	n	n	n
COc1ccc(C(=O)N/N=C\c2ccc(OC)c(COc3ccccc3Br)c2)c(OC)c1	n	n	n	48.5
CSCC[C@H](NS(=O)(=O)c1ccc(C(C)=O)cc1)c1nnc2ccccn12	n	n	n	n
Nc1c(Cl)cnc(C(Cl)(Cl)Cl)c1Cl	n	n	n	67
N#C/C(=N\Nc1ccc(Cl)cc1)C(N)=S	n	n	n	59
CCn1c2ccccc2c2cc(NC(=O)CC(C)=O)ccc21	n	n	n	57
SMILES	NTR1 ag	A3G deaminase	APOBEC3A inh	AHR act
Nc1nc(-c2c[nH]c3ccccc23)cs1	n	n	n	57.8
CCCc1cc(=O)oc2cc(OCC(=O)NCc3ccccn3)ccc12	n	n	n	n
COc1ccccc1C(=O)NNC(=O)c1ccc(Br)o1	n	n	n	55.2
COc1ccccc1Nc1nc(-c2sc(NC(=O)c3cccc(Cl)c3)nc2C)cs1	n	n	n	n
Brc1cc(Br)c2nc(-c3cccs3)ccc2c1	n	n	n	52
O=C(Nc1ccnc(-c2cccnc2)n1)c1cccs1	n	n	n	64.3
CSc1ccccc1NC(=O)C(=O)c1c[nH]c2ccccc12	n	n	n	48
Cn1c(CC(=O)Nc2ccccc2F)nnc1SCC(=O)NC1CCCC1	n	n	n	n
